Among the data in PubChem BioAssay (NCI) are growth values, retold here.

Molecules are shown by their SMILES. Compounds without any hit were thinned out: in the full panel of roughly 83,000, 20% have a hit.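 Method: cells in 96-well plates; compound added at one concentration; 48 h incubation; percent growth measured; values under 10 scored active.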 Unmarked numbers belong to inactive results. Activity calls are given as the source filed them.

The first test relates to MCF7 breast. Nature of the test: NCI-60 one-dose screen, 48 h (100 = growth as untreated, 0 = no growth, -100 = all killed). To be noted: 10 µM unless noted.
With `CCN(CC)c1ccc(C(=O)c2ccccc2)cc1`, the growth is 98.7%.
Same read-out and setting: then `NC1=NN=C(N)C1=Cc1cc2ccccc2n2nnnc12`, with 89.9%; and `Fc1ccc(-c2cn3c(nc4ccccc43)c(-c3ccccc3)n2)cc1`, with 92.8%.
For `CCNc1nc2ccc(Nc3ccnc4cc(Cl)ccc34)cc2[nH]1`, the growth is 45.1%.
For `O=S(=O)(NCCNc1nccc(-c2c(-c3cccc(O)c3)nc3occn23)n1)c1cccc(F)c1`, the growth is 57%.
With `COC(=O)/C=C1\S/C(=N\NC(=O)c2cc3ccc2/C=C\c2ccc(cc2)/C=C\3)N(c2ccccc2)C1=O`, the growth is 23.2%.
Same read-out and setting: under `CCOC(=O)c1cc(C(=O)c2ccc(OC)c(OC)c2)n2c1ccc1ccccc12` stands 80%; under `CCOC(=O)c1cc(C#N)n2ccc3ccccc3c12`, 95.7%; under `O=C1/C=C/[C@@H](O)[C@@H]2C[C@@H](O)C[C@H]2/C=C/CCC[C@H](CCc2ccc3ncccc3c2)O1`, 2.74% (active).
For the molecule `N#CC1=C(N)Oc2c(ccc3ccccc23)C1c1ccccc1Cl` (centres undefined), the growth is 16.8%.
On the same count and under the same terms, under `O=C(O)c1ccc(NCc2cn(-c3ccc(C(F)(F)F)cc3)nc2-c2ccc(C(=O)O)cc2)cc1` stands 96%; under `COc1cccc(C(=O)NNc2nc(Cl)nc(N3CCN(C(c4ccccc4)c4ccccc4)CC3)n2)c1`, 88%; under `N#C/C(=C\c1ccc(Cl)cc1)n1nnc2cc(F)c(F)cc21`, 12%.
The same measure, in the same setting: then `COc1ccc(C(=O)C2C(C#N)C(C#N)C3c4ccccc4C=CN23)cc1` (centres undefined), with 91.3%; and `COc1cc(/C=N/NC(=O)c2cnn3c2NC(c2ccccc2)C3)ccc1Oc1ccccc1` (centres undefined), with 9.6% (active).
The same measure, in the same setting: then `C[C@H](c1nc2ccc(N)cc2[nH]1)[C@H]1CC[C@H]2[C@@H]3CCC4=CC(=O)CC[C@]4(C)[C@H]3CC[C@]12C`, with 67.9%; and `COc1cc(C2C3=C(COC3=O)N(CCO)c3cc4c(cc32)CCC4)cc(OC)c1OC` (centres undefined), with -16.2% (active).
Consider `Cc1ccc(NC(C(=O)c2ccccc2)c2ccccc2)cc1` (centres undefined), for which the growth is 38.5%.
Same read-out and setting: then `OCc1cnccc1NCCCOc1ccccc1`, with 92.1%; and `Cn1cc(CC2CC(=O)N(c3ccccc3)C2=O)sc1=NC(=O)c1ccccc1` (centres undefined), with 99.2%.
Still for that read-out and setting: under `OCc1cnc2ccccc2c1NC1CCCCCC1` stands 73.5%; under `Cc1cccc(NC(=O)Nc2ccc(-n3cnc4cc(-c5ccc(O)cc5)ccc43)cc2)c1`, 16.9%; under `COc1ccc(/C=N/NC(=O)c2cnn3c2NC(c2ccccc2)C3)cc1OC` (centres undefined), 29.6%.
Turning to `Cc1c(C)c([N+](=O)[O-])c(C)c([N+](=O)[O-])c1C`, the growth is 97.3%.
On the same count and under the same terms, under `COc1c(Cl)c2c(c(OC)c1OC)-c1ccc(SC)c(=O)cc1[C@@H](NC(=O)OCC(F)(F)F)CC2` stands 14.8%; under `O=C(/C=C/c1ccc(Cl)cc1)c1ccc(NC(=O)N2CCN(c3cc4c(cc3F)c(=O)c(C(=O)O)cn4C3CC3)CC2)cc1`, 22.6%.
Take `CCOc1ccc(/C=N/Nc2cc(C)nc3ccc(Br)cc23)cc1`: the growth was 75.8%.
`CNC(=O)c1cncc(Cn2nc(C)c(NC(=O)c3ccc(COc4ccc(C(F)(F)F)cc4C)cc3)c2C)c1`: the growth is 37.5%.
Same read-out and setting: then `COc1ccc(C(=O)c2nc3ccccc3n2CC(=O)c2ccc(F)cc2)cc1`, with 62.9%; and `CN1CCN(c2ccc(NC3=C(Cl)C(=O)c4ncccc4C3=O)cc2C(F)(F)F)CC1`, with -49.1% (active); and `COc1ccccc1NS(=O)(=O)c1cccc(C(=O)Nc2ccc(Br)cc2)c1`, with 32.5%.
Still for that read-out and setting: then `CCNC(=O)Oc1ccc(/C(=C(\C)c2ccccc2)c2ccc(OCCN(CC)CC)cc2)cc1`, with 28.8%; and `Oc1ccc(C2c3ccccc3Oc3ccccc32)c2cccnc12`, with 17.4%.
The same measure, in the same setting: then `COc1ccc2c(c1)oc1c(C)c3c(c(C)c12)C(=O)N(N)C3=O`, with 57.3%.
For `C[C@H]1[C@H]2[C@H]3CC[C@@H]4[C@@]5(C)CC[C@H](O)C(C)(C)[C@@H]5CC[C@@]4(C)[C@]3(C)CC[C@]23CO[C@]1(C)[C@@H](C(=O)/C=C\c1ccco1)C3`, the growth is 101%.
Still for that read-out and setting: under `COc1ccc(C/C(C)=C(/c2ccc(OCCCN(C)C)cc2)c2ccc(OC(C)=O)cc2)cc1` stands 18.1%.
Take `CC1(C)CC[C@]23CC[C@]4(C)[C@H](CC[C@@H]5[C@@]6(C)CCCNC(C)(C)[C@@H]6CC[C@]54C)[C@H]2[C@H]1OC3`: the growth was -25% (active).

A further test deals with HCT-116 colon. The description is as above. To be noted: 10 µM unless noted.
As for `CCN(CC)c1ccc(C(=O)c2ccccc2)cc1`, the growth was 91.3%.
On the same count and under the same terms, then `NC1=NN=C(N)C1=Cc1cc2ccccc2n2nnnc12`, with 104%; and `Fc1ccc(-c2cn3c(nc4ccccc43)c(-c3ccccc3)n2)cc1`, with 89.1%.
Turning to `CCNc1nc2ccc(Nc3ccnc4cc(Cl)ccc34)cc2[nH]1`, the growth was 17.3%.
On the same count and under the same terms, then `O=S(=O)(NCCNc1nccc(-c2c(-c3cccc(O)c3)nc3occn23)n1)c1cccc(F)c1`, with 70.4%.
Same read-out and setting: then `COC(=O)/C=C1\S/C(=N\NC(=O)c2cc3ccc2/C=C\c2ccc(cc2)/C=C\3)N(c2ccccc2)C1=O`, with 4.05% (active).
Still for that read-out and setting: then `CCOC(=O)c1cc(C(=O)c2ccc(OC)c(OC)c2)n2c1ccc1ccccc12`, with 88%; and `CCOC(=O)c1cc(C#N)n2ccc3ccccc3c12`, with 108%; and `O=C1/C=C/[C@@H](O)[C@@H]2C[C@@H](O)C[C@H]2/C=C/CCC[C@H](CCc2ccc3ncccc3c2)O1`, with -53.6% (active).
Take `N#CC1=C(N)Oc2c(ccc3ccccc23)C1c1ccccc1Cl` (centres undefined): the growth was 11.9%.
On the same count and under the same terms, then `O=C(O)c1ccc(NCc2cn(-c3ccc(C(F)(F)F)cc3)nc2-c2ccc(C(=O)O)cc2)cc1`, with 109%.
`COc1cccc(C(=O)NNc2nc(Cl)nc(N3CCN(C(c4ccccc4)c4ccccc4)CC3)n2)c1`: the growth was 39.2%.
Same read-out and setting: under `N#C/C(=C\c1ccc(Cl)cc1)n1nnc2cc(F)c(F)cc21` stands -11.6% (active); under `COc1ccc(C(=O)C2C(C#N)C(C#N)C3c4ccccc4C=CN23)cc1` (centres undefined), 86.1%.
On the same count and under the same terms, then `COc1cc(/C=N/NC(=O)c2cnn3c2NC(c2ccccc2)C3)ccc1Oc1ccccc1` (centres undefined), with 1.82% (active).
On to `C[C@H](c1nc2ccc(N)cc2[nH]1)[C@H]1CC[C@H]2[C@@H]3CCC4=CC(=O)CC[C@]4(C)[C@H]3CC[C@]12C`, for which the growth was 74.6%.
The same measure, in the same setting: under `COc1cc(C2C3=C(COC3=O)N(CCO)c3cc4c(cc32)CCC4)cc(OC)c1OC` (centres undefined) stands -35.3% (active).
The same measure, in the same setting: then `Cc1ccc(NC(C(=O)c2ccccc2)c2ccccc2)cc1` (centres undefined), with 35.6%.
Same read-out and setting: then `OCc1cnccc1NCCCOc1ccccc1`, with 100%; and `Cn1cc(CC2CC(=O)N(c3ccccc3)C2=O)sc1=NC(=O)c1ccccc1` (centres undefined), with 96.9%.
For the molecule `OCc1cnc2ccccc2c1NC1CCCCCC1`, the growth was 77.9%.
On to `Cc1cccc(NC(=O)Nc2ccc(-n3cnc4cc(-c5ccc(O)cc5)ccc43)cc2)c1`, for which the growth is 16.1%.
`COc1ccc(/C=N/NC(=O)c2cnn3c2NC(c2ccccc2)C3)cc1OC` (centres undefined): the growth is 22%.
The same measure, in the same setting: then `Cc1c(C)c([N+](=O)[O-])c(C)c([N+](=O)[O-])c1C`, with 105%; and `COc1c(Cl)c2c(c(OC)c1OC)-c1ccc(SC)c(=O)cc1[C@@H](NC(=O)OCC(F)(F)F)CC2`, with 1.82% (active); and `O=C(/C=C/c1ccc(Cl)cc1)c1ccc(NC(=O)N2CCN(c3cc4c(cc3F)c(=O)c(C(=O)O)cn4C3CC3)CC2)cc1`, with 11.8%.
`CCOc1ccc(/C=N/Nc2cc(C)nc3ccc(Br)cc23)cc1`: the growth was 36.6%.
Still for that read-out and setting: under `CNC(=O)c1cncc(Cn2nc(C)c(NC(=O)c3ccc(COc4ccc(C(F)(F)F)cc4C)cc3)c2C)c1` stands 44.7%.
Same read-out and setting: then `COc1ccc(C(=O)c2nc3ccccc3n2CC(=O)c2ccc(F)cc2)cc1`, with 89.5%; and `CN1CCN(c2ccc(NC3=C(Cl)C(=O)c4ncccc4C3=O)cc2C(F)(F)F)CC1`, with -57.3% (active); and `COc1ccccc1NS(=O)(=O)c1cccc(C(=O)Nc2ccc(Br)cc2)c1`, with 37.9%.
Still for that read-out and setting: under `CCNC(=O)Oc1ccc(/C(=C(\C)c2ccccc2)c2ccc(OCCN(CC)CC)cc2)cc1` stands 55.7%; under `Oc1ccc(C2c3ccccc3Oc3ccccc32)c2cccnc12`, 20.1%; under `COc1ccc2c(c1)oc1c(C)c3c(c(C)c12)C(=O)N(N)C3=O`, -13% (active).
Regarding `C[C@H]1[C@H]2[C@H]3CC[C@@H]4[C@@]5(C)CC[C@H](O)C(C)(C)[C@@H]5CC[C@@]4(C)[C@]3(C)CC[C@]23CO[C@]1(C)[C@@H](C(=O)/C=C\c1ccco1)C3`, the growth is 100%.
Still for that read-out and setting: under `COc1ccc(C/C(C)=C(/c2ccc(OCCCN(C)C)cc2)c2ccc(OC(C)=O)cc2)cc1` stands 55.3%; under `CC1(C)CC[C@]23CC[C@]4(C)[C@H](CC[C@@H]5[C@@]6(C)CCCNC(C)(C)[C@@H]6CC[C@]54C)[C@H]2[C@H]1OC3`, -99.4% (active).
